Assay [1] deals with T1, Muscle, skeletal receptor tyrosine-protein kinase (Homo sapiens) (UniProt O15146).
T1 sequence (whole entry): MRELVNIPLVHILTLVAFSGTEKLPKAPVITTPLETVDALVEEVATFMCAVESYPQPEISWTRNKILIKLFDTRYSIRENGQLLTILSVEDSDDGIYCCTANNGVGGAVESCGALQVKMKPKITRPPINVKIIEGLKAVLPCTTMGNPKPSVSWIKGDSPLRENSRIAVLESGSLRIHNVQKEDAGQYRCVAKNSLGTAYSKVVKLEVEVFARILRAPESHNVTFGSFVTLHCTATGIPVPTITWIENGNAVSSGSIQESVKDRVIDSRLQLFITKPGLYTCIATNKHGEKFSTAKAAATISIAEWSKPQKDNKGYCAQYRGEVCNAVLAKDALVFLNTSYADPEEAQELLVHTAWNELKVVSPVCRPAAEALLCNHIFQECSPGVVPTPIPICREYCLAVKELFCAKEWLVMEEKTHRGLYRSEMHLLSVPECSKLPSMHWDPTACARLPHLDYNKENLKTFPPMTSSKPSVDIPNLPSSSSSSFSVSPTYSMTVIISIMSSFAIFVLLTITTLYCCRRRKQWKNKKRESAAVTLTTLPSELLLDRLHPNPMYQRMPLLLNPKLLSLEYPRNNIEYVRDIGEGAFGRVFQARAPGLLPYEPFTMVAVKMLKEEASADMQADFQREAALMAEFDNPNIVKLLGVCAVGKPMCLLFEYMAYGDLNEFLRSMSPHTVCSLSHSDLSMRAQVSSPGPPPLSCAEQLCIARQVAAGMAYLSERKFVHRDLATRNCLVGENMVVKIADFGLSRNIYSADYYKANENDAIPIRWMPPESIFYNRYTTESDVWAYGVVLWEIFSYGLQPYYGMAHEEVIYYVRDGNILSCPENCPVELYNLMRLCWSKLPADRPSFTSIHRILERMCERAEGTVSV
The conditions noted are these: at 1 µM.

The target in assay [2] is T1, Muscle, skeletal receptor tyrosine-protein kinase (Homo sapiens). The conditions noted are these: at 10 µM.
Assay [3] addresses T2, Serine/threonine-protein kinase Nek11 (Homo sapiens) (UniProt Q8NG66).
T2 sequence (whole entry): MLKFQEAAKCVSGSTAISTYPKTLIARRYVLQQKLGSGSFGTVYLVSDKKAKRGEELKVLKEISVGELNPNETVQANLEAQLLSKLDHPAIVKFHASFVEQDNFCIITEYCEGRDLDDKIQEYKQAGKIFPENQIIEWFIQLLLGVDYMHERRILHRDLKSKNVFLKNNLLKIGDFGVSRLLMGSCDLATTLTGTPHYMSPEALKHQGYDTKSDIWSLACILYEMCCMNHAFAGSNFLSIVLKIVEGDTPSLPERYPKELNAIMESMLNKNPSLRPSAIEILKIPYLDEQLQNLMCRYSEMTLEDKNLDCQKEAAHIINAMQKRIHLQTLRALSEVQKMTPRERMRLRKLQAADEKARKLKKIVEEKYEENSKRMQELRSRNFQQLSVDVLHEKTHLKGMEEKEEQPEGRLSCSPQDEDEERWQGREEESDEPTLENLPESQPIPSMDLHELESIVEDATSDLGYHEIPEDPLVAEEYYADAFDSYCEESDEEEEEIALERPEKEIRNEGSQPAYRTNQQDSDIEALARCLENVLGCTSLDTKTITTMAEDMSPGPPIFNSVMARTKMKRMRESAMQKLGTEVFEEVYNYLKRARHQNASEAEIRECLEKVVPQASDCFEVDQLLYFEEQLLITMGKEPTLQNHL
The conditions noted are these: at 1 µM.

Assay [4] concerns the target T2, Serine/threonine-protein kinase Nek11 (Homo sapiens). As to conditions: at 10 µM.
Assay [5] has as its target T3, Serine/threonine-protein kinase Nek2 (Homo sapiens) (UniProt P51955).
T3 sequence (whole entry): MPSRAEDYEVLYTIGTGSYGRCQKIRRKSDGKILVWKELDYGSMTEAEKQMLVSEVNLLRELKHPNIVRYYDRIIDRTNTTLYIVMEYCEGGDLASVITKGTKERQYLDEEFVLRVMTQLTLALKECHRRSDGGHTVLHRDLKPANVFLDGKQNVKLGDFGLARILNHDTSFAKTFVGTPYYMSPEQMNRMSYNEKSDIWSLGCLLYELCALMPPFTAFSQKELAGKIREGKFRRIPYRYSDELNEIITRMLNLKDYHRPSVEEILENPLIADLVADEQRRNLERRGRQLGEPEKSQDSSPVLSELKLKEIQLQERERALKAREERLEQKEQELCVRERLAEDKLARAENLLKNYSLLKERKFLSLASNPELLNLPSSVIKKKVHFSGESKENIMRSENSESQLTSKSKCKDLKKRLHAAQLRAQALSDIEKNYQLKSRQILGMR
As to conditions: at 1 µM.

The target of assay [6] is T3, Serine/threonine-protein kinase Nek2 (Homo sapiens). The conditions noted are these: at 10 µM.
Assay [7] addresses Serine/threonine-protein kinase tousled-like 2 (Homo sapiens) (UniProt Q86UE8). As to conditions: at 1 µM.
Assay [8] has the same target. As to conditions: at 10 µM.
For assay [9], the target named is T4, Testis-specific serine/threonine-protein kinase 1 (Homo sapiens) (UniProt Q9BXA7).
T4 sequence (whole entry): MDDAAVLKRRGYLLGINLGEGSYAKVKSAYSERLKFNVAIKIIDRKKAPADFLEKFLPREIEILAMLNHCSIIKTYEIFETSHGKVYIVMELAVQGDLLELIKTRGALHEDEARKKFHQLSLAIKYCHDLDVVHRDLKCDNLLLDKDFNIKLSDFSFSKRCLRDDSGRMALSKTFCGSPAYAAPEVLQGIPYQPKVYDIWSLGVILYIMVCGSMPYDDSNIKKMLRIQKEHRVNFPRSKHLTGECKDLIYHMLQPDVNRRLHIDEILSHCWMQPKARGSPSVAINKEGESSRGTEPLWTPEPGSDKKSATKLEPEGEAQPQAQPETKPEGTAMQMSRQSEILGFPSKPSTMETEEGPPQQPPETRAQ
As to conditions: at 1 µM.

Assay [10] addresses T4, Testis-specific serine/threonine-protein kinase 1 (Homo sapiens). The conditions noted are these: at 10 µM.
Assay [11] has as its target T5, Testis-specific serine/threonine-protein kinase 2 (Homo sapiens) (UniProt Q96PF2).
T5 sequence (whole entry): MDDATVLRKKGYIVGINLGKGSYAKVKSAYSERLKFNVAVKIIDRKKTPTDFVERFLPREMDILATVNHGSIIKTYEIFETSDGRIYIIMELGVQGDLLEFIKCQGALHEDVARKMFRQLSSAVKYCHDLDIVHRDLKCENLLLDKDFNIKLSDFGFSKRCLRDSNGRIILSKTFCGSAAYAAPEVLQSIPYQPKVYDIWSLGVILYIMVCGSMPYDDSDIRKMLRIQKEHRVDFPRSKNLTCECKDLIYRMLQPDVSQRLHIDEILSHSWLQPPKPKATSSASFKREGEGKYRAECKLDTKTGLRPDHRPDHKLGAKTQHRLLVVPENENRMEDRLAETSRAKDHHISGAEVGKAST
As to conditions: at 10 µM.

For assay [12], the target named is T6, Tyrosine-protein kinase Tec (Homo sapiens) (UniProt P42680).
T6 sequence (whole entry): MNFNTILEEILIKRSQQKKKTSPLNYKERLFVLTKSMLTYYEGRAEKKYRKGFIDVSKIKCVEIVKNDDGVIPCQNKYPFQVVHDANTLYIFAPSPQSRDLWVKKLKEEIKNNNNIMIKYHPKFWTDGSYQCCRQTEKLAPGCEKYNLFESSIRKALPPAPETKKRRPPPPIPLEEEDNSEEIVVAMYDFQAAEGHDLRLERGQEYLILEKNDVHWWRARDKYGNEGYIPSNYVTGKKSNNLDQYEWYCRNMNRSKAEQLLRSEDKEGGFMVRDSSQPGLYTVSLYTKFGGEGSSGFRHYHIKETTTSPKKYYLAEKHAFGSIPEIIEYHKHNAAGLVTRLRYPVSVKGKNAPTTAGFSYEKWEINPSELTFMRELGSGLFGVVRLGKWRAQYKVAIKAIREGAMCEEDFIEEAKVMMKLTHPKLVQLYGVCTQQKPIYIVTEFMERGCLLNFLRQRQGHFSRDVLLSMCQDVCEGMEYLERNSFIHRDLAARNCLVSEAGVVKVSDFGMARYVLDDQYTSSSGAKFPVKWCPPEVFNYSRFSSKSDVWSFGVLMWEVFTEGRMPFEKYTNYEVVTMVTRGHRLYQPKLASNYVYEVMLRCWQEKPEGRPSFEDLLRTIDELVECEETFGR
The conditions noted are these: at 1 µM.

Assay [13] deals with T6, Tyrosine-protein kinase Tec (Homo sapiens). The conditions noted are these: at 10 µM.
For assay [14], the target named is Angiopoietin-1 receptor (Homo sapiens) (UniProt Q02763). The conditions noted are these: at 1 µM.
Angiopoietin-1 receptor (Homo sapiens), sequence (Q02763 whole entry): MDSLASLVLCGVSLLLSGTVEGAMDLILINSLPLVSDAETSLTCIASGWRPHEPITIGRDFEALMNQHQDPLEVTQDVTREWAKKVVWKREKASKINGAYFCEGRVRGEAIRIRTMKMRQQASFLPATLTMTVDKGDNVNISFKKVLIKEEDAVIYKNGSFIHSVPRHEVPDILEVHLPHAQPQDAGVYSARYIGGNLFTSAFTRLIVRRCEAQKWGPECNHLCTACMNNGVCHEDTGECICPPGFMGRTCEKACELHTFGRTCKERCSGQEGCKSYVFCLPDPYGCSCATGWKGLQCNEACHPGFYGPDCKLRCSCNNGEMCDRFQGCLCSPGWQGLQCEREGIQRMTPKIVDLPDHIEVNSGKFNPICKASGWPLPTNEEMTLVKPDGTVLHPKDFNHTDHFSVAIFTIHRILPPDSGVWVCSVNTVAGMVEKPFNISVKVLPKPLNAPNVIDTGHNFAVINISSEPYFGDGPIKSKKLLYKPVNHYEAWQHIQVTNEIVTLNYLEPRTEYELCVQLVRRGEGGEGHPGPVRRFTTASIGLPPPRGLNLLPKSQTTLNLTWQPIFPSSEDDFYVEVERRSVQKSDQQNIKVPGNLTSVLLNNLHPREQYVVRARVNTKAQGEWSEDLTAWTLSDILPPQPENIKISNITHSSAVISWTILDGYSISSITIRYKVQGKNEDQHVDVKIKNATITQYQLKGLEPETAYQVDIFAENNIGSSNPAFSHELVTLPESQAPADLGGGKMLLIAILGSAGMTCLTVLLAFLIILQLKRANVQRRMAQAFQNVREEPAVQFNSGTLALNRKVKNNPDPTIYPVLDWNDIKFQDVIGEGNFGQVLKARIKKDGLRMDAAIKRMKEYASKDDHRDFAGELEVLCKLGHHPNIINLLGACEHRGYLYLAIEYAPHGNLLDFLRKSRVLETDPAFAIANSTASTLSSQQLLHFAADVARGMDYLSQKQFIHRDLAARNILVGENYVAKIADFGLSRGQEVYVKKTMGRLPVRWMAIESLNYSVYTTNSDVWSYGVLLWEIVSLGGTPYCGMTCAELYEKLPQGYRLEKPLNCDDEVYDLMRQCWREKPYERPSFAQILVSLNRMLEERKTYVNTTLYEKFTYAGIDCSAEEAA
Assay [15] has the same target. The conditions noted are these: at 10 µM.
For assay [16], the target named is High affinity nerve growth factor receptor (Homo sapiens) (UniProt P04629). The conditions noted are these: at 1 µM.
High affinity nerve growth factor receptor (Homo sapiens), sequence (P04629 33-796 limits assumed): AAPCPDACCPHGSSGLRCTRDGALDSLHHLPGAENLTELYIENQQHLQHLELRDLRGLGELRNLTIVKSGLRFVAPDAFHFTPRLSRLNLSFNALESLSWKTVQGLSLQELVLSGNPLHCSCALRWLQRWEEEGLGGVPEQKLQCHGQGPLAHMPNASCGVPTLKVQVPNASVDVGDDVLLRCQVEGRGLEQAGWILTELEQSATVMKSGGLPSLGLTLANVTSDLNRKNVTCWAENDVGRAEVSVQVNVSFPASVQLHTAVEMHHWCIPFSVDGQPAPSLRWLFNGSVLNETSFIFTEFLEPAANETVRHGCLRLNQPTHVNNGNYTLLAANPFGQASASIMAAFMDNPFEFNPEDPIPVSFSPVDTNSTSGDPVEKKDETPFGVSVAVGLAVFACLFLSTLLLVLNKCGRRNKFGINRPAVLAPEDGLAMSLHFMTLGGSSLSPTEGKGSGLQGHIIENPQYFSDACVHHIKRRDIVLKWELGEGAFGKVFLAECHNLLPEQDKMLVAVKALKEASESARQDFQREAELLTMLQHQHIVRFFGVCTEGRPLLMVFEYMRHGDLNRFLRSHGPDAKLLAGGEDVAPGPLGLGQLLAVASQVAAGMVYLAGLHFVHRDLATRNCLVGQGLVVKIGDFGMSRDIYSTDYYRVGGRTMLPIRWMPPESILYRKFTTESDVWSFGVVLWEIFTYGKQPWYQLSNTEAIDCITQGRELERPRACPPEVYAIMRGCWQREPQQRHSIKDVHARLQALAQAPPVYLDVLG
Assay [17] shares this target. The conditions noted are these: at 10 µM.
The target of assay [18] is BDNF/NT-3 growth factors receptor (Homo sapiens) (UniProt Q16620). The conditions noted are these: at 1 µM.
BDNF/NT-3 growth factors receptor (Homo sapiens), sequence (Q16620 32-822 limits assumed): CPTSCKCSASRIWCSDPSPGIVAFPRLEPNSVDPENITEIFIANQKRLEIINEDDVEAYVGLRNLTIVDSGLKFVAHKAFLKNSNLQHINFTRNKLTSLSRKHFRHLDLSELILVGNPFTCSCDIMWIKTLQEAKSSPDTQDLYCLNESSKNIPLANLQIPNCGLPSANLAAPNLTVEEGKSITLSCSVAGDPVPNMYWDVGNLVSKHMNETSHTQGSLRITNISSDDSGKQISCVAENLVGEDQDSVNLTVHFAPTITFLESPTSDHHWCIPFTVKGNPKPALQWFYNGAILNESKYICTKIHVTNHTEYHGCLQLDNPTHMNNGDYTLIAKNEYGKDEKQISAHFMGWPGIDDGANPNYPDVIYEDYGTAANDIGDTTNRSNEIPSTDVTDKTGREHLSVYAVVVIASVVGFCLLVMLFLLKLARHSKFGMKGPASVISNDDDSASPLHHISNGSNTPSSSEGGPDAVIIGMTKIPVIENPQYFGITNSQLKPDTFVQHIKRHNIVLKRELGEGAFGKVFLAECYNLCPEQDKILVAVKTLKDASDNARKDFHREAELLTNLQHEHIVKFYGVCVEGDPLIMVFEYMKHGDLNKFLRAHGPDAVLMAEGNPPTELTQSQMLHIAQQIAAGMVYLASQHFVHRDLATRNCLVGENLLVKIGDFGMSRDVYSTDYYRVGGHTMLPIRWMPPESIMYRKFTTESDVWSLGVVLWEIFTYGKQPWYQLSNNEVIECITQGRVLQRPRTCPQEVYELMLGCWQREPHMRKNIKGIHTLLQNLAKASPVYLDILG
The target in assay [19] is T7, Serine/threonine-protein kinase Nek3 (Homo sapiens) (UniProt P51956).
T7 sequence (whole entry): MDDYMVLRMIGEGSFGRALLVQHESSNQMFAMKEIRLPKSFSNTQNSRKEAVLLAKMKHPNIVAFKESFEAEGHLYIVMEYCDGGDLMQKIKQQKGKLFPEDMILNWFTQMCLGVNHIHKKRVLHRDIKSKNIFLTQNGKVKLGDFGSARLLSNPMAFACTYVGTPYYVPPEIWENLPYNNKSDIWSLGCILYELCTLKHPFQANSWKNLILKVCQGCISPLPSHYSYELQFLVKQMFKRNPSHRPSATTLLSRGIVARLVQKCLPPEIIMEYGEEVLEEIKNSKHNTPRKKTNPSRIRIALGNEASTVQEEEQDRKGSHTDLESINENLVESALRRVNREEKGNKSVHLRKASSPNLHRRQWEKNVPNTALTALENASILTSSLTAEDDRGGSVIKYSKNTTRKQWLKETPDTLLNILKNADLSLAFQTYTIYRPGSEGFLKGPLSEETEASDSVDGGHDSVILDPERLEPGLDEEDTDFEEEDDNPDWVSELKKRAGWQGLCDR
As to conditions: at 1 µM.

The target of assay [20] is T7, Serine/threonine-protein kinase Nek3 (Homo sapiens). The conditions noted are these: at 10 µM.

Serine/threonine-protein kinase tousled-like 2 (Homo sapiens), sequence (Q86UE8 whole entry, looked up): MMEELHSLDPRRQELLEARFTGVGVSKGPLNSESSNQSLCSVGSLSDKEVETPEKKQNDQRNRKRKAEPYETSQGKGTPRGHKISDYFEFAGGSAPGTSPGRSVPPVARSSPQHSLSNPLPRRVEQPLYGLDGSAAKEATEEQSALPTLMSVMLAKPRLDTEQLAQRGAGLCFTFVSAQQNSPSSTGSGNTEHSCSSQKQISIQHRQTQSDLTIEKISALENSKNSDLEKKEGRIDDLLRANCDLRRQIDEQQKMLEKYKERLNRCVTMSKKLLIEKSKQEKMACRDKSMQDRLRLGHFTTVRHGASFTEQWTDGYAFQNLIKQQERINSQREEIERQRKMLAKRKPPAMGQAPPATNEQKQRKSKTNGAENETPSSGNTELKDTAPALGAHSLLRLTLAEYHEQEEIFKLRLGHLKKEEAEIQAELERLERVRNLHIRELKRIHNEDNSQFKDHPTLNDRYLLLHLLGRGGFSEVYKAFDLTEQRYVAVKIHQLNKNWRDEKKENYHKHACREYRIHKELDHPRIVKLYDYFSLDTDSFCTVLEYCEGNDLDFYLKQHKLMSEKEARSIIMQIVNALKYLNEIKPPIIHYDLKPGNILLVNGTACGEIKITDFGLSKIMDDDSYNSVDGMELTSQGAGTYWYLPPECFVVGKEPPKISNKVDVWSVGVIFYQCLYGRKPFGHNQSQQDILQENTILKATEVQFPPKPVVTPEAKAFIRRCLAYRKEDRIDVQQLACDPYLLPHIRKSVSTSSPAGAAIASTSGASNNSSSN

Usually residual activity stands for the signal under treatment as a percentage of the control signal. With `c1ccc2c(-c3ccncc3)c[nH]c2c1`, the residual activity in assay [1] was determined as 88%; in assay [2], 82%; in assay [3] it was 89%; in assay [4] it was 67%; in [5] it was 78%; in [6], 88%. The residual activity in [7] was 103%; in [8], 85%; in assay [9], 94%; in [10] it was 89%; in assay [11], 95%; in assay [12], 103%. Moreover, the residual activity in [13] was 85%; in assay [14], 77%; in assay [15], 88%; in assay [16] it was 91%; in assay [17], 55%; in [18], 134%.
`O=C1Nc2ccc(Br)cc2/C1=C\c1cc2c([nH]1)CCCC2`: the residual activity is 61% in assay [1]; 50% in assay [2]; 101% in assay [6]; 102% in assay [19]; 97% in assay [20]; 107% in [7]. In addition, the residual activity in [12] stood at 105%; in assay [14], 110%; in [16] it was 19%; in assay [17], 20%; in assay [18], 48%.
Turning to `COc1cc2ncnc(Nc3ccc(NC(=O)c4ccccc4)cc3)c2cc1OC`, the residual activity was 98% in assay [2]; 96% in assay [3]; 103% in assay [4]; 105% in [5]; 95% in [6]; 109% in assay [7]. In addition, the residual activity in assay [8] was determined as 86%; in [9] it was 109%; in assay [10], 92%; in assay [11], 96%; in assay [12] it was 97%; in assay [13], 82%. Further, the residual activity came to 65% in assay [15], 73% in assay [16], 20% in [17] and 54% in assay [18].
Turning to `c1ccc(-c2n[nH]cc2-c2ccnc3ccccc23)nc1`, the residual activity in assay [1] is 105%; in assay [2] it was 79%; in [3] it was 98%; in [4], 96%; in assay [5] it was 82%; in [6], 101%. Also, the residual activity was 96% in [7]; 99% in assay [8]; 91% in assay [9]; 92% in [10]; 93% in [11]; 88% in [12]. Also, the residual activity was found to be 91% in assay [13]; 91% in assay [14]; 90% in assay [15]; 72% in [16]; 76% in [17].
Regarding `Oc1n[nH]c2nnc(-c3c(-c4ccccc4)nn4ccccc34)cc12`, the residual activity was 87% in assay [1]; 84% in [2]; 56% in assay [3]; 74% in assay [4]; 95% in assay [5]; 93% in assay [6]. The residual activity in assay [19] turned out to be 77%; in [20], 103%; in [7], 83%; in [8], 82%; in [9], 82%; in [10], 93%. In addition, the residual activity in assay [11] came to 83%; in [12], 85%; in [13], 66%; in assay [14], 97%; in assay [15] it was 93%; in assay [16], 83%. The residual activity was found to be 70% in assay [17] and 98% in assay [18].
On to `Cc1cc2ncc(-c3ccccc3)nc2cc1C`, for which the residual activity worked out at 101% in assay [1]; 75% in assay [2]; 97% in assay [3]; 93% in assay [4]; 92% in assay [5]; 105% in [6]. Further, the residual activity was 93% in assay [20]; 103% in assay [7]; 99% in assay [8]; 101% in assay [9]; 97% in assay [10]; 91% in [11]. Also, the residual activity in assay [12] stood at 90%; in assay [13], 71%; in assay [14], 98%; in assay [15], 89%; in assay [16], 106%; in assay [17], 81%. In addition, the residual activity in [18] worked out at 94%.

These data come from ChEMBL document CHEMBL2218924, “A broad activity screen in support of a chemogenomic map for kinase signalling research and drug discovery” (Biochem J, 2013).
